In the library only some 7.2% were active in any assay of this set; here they are far more common.
NIH3T3 tox = NIH 3T3 cell cytotoxicity. NIH 3T3 viability, CellTiter-Glo ATP luminescence, 48-72 h. 94,000 compounds, 4.3% hits. AID 1345082. Potency, µM (titrated, usually from 96.7 µM), without a hit: at the top dose activity change, negative = cytotoxicity, usual class: inhibitors; further: nearly all actives have a fitted effect of over 55% in size
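ATP-dependent luminescence (CellTiter-Glo) served as the viability signal for NIH 3T3 cells treated with compound for 48 or 72 hr at 37 °C.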
FLuc inh = inhibitors of firefly (Photinus pyralis) luciferase | P08659 | purified P. pyralis luciferase, luminescence, biochemical | Potency, µM (highest dose often 115 µM), most hits filed as inhibitors | 76,000 compounds, 2.5% hits; further: nearly all actives have a fitted effect of over 65% in size
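Biochemical qHTS: compound (6-point titration) added to 10uM D-luciferin plus 10uM ATP in Tris acetate pH 7.5 buffer with Mg, Tween-20 and BSA, then purified enzyme at 10nM; light output imaged.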
SNCA expr inhib = inhibitors of alpha-synuclein (SNCA) gene expression; AID 1671194; HEK-293 SNCA-luciferase knock-in, luminescence, 24 h; 140,000 compounds, 0.17% hits; Potency, µM (highest dose often 57.2 µM), without a hit: at the top dose activity change, negative = inhibition, hits mostly inhibitors;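 further: plate controls were DMSO cells for no effect and cell-free wells for full effect; nearly all actives have a fitted effect of over 45% in size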
hNpr1 antagonist = antagonists of human natriuretic peptide receptor Npr1; Potency, µM (top dose mostly 46.3 µM), without a hit: top-dose activity change, negative = inhibition, hits mostly inhibitors; HEK293 hNpr1 GloSensor cGMP, ANP-stimulated luminescence; 76,000 compounds, 1.6% hits; calls by dose curve; further: nearly all actives have a fitted effect of over 60% in size
Target sequence (P16066 whole entry, looked up): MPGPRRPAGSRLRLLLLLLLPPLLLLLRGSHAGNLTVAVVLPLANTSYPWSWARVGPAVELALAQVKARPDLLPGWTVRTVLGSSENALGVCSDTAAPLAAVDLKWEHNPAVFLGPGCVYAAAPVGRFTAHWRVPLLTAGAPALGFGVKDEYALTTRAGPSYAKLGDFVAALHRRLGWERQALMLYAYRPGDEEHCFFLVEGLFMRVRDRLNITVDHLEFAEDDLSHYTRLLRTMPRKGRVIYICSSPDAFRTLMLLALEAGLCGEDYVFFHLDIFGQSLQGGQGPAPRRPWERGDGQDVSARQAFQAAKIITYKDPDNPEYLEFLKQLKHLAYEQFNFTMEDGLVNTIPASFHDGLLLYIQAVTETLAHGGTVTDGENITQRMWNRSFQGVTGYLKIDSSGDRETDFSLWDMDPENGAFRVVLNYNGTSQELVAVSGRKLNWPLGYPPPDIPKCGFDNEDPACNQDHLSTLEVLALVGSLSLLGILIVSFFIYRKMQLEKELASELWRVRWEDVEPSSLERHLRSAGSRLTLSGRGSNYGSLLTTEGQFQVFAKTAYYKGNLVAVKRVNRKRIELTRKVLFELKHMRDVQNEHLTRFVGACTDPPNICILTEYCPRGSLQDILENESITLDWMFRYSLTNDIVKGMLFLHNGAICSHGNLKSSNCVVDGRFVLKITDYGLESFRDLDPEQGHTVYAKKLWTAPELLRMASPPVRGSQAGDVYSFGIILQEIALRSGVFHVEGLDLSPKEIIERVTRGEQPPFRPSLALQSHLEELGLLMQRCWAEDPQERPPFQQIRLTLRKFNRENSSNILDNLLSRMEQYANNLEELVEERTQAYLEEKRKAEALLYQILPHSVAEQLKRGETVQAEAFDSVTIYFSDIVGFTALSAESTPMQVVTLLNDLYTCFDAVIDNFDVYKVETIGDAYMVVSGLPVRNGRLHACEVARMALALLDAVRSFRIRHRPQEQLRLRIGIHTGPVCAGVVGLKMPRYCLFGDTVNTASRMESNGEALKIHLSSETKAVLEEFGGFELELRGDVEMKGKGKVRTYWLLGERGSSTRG
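HEK293 cells stably expressing human Npr1 and cGMP GloSensor pGS-40F, loaded 2 h with 2% GloSensor reagent, given compound 30 min at room temperature. Luminescence read before and 20 min after 0.1 nM hNppA.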
HEK cytotox = cytotoxic compounds in HEK 293 cells; Potency, µM (series often up to 115 µM), without a hit: at the top dose activity change, negative = cytotoxicity, actives largely listed as inhibitors; 94,000 compounds, 6.6% hits; HEK 293 viability, ATP luminescence (CellTiter-Glo), 48-72 h; further: nearly all actives have a fitted effect of over 60% in size
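Cytotoxicity was scored by loss of ATP-coupled luminescence (CellTiter-Glo) in HEK 293 cells. Compound treatment ran 48 or 72 hr at 37 degree Celsius, 5% CO2, 95% humidity.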
SNCA viab count = reduces viability of HEK-293 SNCA reporter cells; HEK-293-SNCA-luc viability, GF-AFC fluorescence, 24 h; Potency, µM (top dose mostly 57.1 µM), without a hit: at the top dose activity change, negative = cytotoxicity, usual class: cytotoxic; 150,000 compounds, 0.12% hits; AID 1671193;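 further: 0% = DMSO-treated cells and -100% = medium-only wells without cells; nearly all actives have a fitted effect of over 30% in size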
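Cytotoxicity counterscreen: after 24 h compound treatment of genome-edited SNCA-luciferase HEK-293 cells, live-cell protease substrate GF-AFC read by fluorescence after 30 min; activity scaled between DMSO (0%) and medium-only (-100%), curves Hill-fitted.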
Active calls of the source: *; i = inactive; ? = inconclusive; nt = not tested or not shown; [ ] = dose if it differs, or a comment. Unless noted, the call rests on the fitted dose curve; in most records, active means well fitted curve in the direction sought with a large enough effect; inconclusive means small, poorly fitted or top-dose-only effect, or another doubt; inactive means no such curve, though single readings can be large; an effect the other way counts as inactive or inconclusive. Unless noted, on the % scale 0 is the no-effect control and ±100 the full control effect; potency means the concentration at half of the fitted maximal effect.

SMILES | NIH3T3 tox | FLuc inh | SNCA expr inhib | hNpr1 antagonist | HEK cytotox | SNCA viab count
COCC(=O)N[C@H]1C[C@@H](c2nc(-c3ccc(Cl)cc3)no2)N(C)C1 | ? | i | 52%[87.6 µM] | 0%[70.6 µM] | -15%[172 µM] | 7%[87.6 µM]
CC(C)C1CN(C(=O)c2n[nH]c3c2CCC3)CCC(=O)N1CC1CC1 (stereo unspecified) | -23% | i | -7% | 5% | -7% | -1%
COc1cccc(CCC(=O)N2CCC(Cc3nc(C4CC4)n[nH]3)CC2)c1 | 5% | i | 3% | 0% | i | 7%
CN1c2cc(C(=O)N3CCN(c4cccc(Cl)c4)CC3)ccc2C(=O)N2CCCCC21 (stereo unspecified) | ? | i | ? | -2% | 45µM* | 0%[12.5 µM]
CN(C)c1cccc(NC(=O)Cc2c[nH]c3ncc(-c4cnn(C)c4)cc23)c1 | 32µM* | i | 14%[87.6 µM] | -23%[70.6 µM] | 71µM* | -25%[87.6 µM]
CN(C)Cc1ccc(-c2cc(-c3ccncc3)c3cncn3c2)cc1 | ? | ? | -14%[87.6 µM] | -2%[70.6 µM] | 89µM* | -8%[87.6 µM]
CC1Oc2ccc(NS(=O)(=O)c3ccc(Cl)cc3)cc2CN(Cc2ccccc2F)C1=O (stereo unspecified) | 35µM* | i | -19% | ? | ? | -2%
Cn1cc(CN2CCNc3cc(Nc4ccccc4)ncc3C2)cn1 | ? | 28µM* | 37%[87.6 µM] | 1%[70.6 µM] | -60%[172 µM] | ?
O=C(C1CC1)N1CCN(c2nccc(Nc3ccccc3Cl)n2)CC1 | 22µM* | nt | 77% | nt | ? | -11%
CC(=O)N1CCC2(CC1)CC(N(Cc1ccc(F)cc1)C1CC1)CCO2 (stereo unspecified) | 4% | i | -16% | 4% | -11% | -9%
CN(C)CCN(Cc1ccsc1)C(=O)[C@H]1CCC[C@H](O)C1 | -5% | i | 9% | 1% | -3% | -2%
CC1=C[C@@H](CNCc2ccccn2)[C@H](C(C)C)C[C@H]1Cc1nnc(-c2ccccc2F)o1 | ? | i | ? | -21%[70.6 µM] | 22µM* | ?
N[C@H]1[C@H](O)[C@@H](N2CCC(Cc3ccccc3)CC2)[C@@H]2OC[C@H]1O2 | ? | i | 4%[87.6 µM] | 6%[70.6 µM] | -19%[172 µM] | 4%[87.6 µM]
COCCC(=O)N1CCC2(CC1)C(OC)CN2c1cccc(F)c1 (stereo unspecified) | 2% | i | ? | 1% | 4% | -16%
COc1cccc(NC(=O)c2ccc3c(c2)NC(C)(COc2ccc4[nH]ccc4c2)CO3)c1 (stereo unspecified) | 13µM* | i | ? | -22% | 25µM* | -29%
Cc1ccc(C(=O)N2CC(c3nnc(-c4ccncc4)o3)C3(CCOCC3)C2)c(C)c1 (stereo unspecified) | i | i | -11% | -11% | -3% | -6%
CC(=O)Nc1ccc(CN2CC(N3CCc4ccccc43)C2)cc1 | 2% | nt | -3% | nt | i | -5%
CCCN1CCCCC12Cc1ccccc1CN(C(=O)C1CCN(C)CC1)C2 (stereo unspecified) | ? | nt | 22% | nt | ? | -10%
O=C(Nc1cccc(C(F)(F)F)c1)c1nc2c(o1)CCN(Cc1ccc(F)cc1)CC2 | 28µM* | i | -18%[87.6 µM] | -30%[70.6 µM] | 28µM* | -24%[87.6 µM]
Cn1ccc2c(C(=O)NCC3CCC(=O)N3)nc(-c3ccccc3C#N)cc21 (stereo unspecified) | 25µM* | i | -5%[87.6 µM] | -1%[70.6 µM] | ? | -20%[87.6 µM]
Cc1noc(C)c1-c1cc2cc(C(C)C)oc2c(NCCN2CCOCC2)n1 | ? | i | 60%[87.6 µM] | 3%[70.6 µM] | ? | -7%[87.6 µM]
COc1ccc(-c2cc(C(=O)N3CCOCC3)c3c(C)nn(-c4ccccc4)c3n2)cc1 | ? | nt | 176% | nt | ? | -2%
O=C(C1CC1)N1CCC2(CC1)CCN(Cc1cccs1)c1ccccc1O2 | ? | i | 14% | 2% | 35µM* | -18%
Cc1noc(C)c1-c1cc2cc(CN(C)C)oc2c(NCc2ccccc2)n1 | ? | i | 13%[87.6 µM] | 2%[70.6 µM] | ? | -6%[87.6 µM]
CCNC(=O)N1C[C@@H](F)[C@@H](OCc2nc3ccc(C)cc3[nH]2)C1 | 3%[138 µM] | 63µM* | 106%[87.6 µM] | 3%[70.6 µM] | 1%[172 µM] | -3%[87.6 µM]
SMILES | NIH3T3 tox | FLuc inh | SNCA expr inhib | hNpr1 antagonist | HEK cytotox | SNCA viab count
O=C(C[C@@H]1CCNC[C@@H]1Cc1cc(CSc2ccccc2)on1)Nc1ccccc1 | 71µM* | i | 29%[87.6 µM] | -15%[70.6 µM] | 45µM* | -2%[87.6 µM]
COc1ccc(NC(=O)CCc2ccc3c(c2)CN(C(=O)NC(C)C)CCO3)cn1 | -10% | i | 56% | -30% | 79µM* | -3%[12.5 µM]
O=C(Cc1c[nH]c2ncc(-c3ccc(Cl)cc3)cc12)NCc1cccnc1 | ? | ? | 17%[87.6 µM] | -30%[70.6 µM] | 89µM* | 4%[87.6 µM]
O=C1COc2ccc(-c3ccsc3)nc2CN1Cc1ccc(C(F)(F)F)cc1 | ? | i | ? | -21%[70.6 µM] | ? | -4%[87.6 µM]
COCCNC(=O)C[C@@H]1C[C@H]2O[C@H](CNC(=O)NC3CCC3)[C@@H](O)[C@H]2O1 | 1%[174 µM] | i | -12%[87.6 µM] | 0%[70.6 µM] | -10%[172 µM] | 0%[87.6 µM]
O=C(NCC1CCN(c2cc(-c3ccc(Cl)cc3)[nH]n2)CC1)c1ccc[nH]1 | 22µM* | i | -11% | -22% | ? | -7%
COc1ccc(-c2cc(-c3cccc(CO)c3)cn3cncc23)cc1 | 56µM* | i | ? | -20%[70.6 µM] | 79µM* | ?

Source: PubChem
